Drawing on PubChem BioAssay (NCI), this text covers growth for seven compounds.

Each structure is given as a SMILES string. About 83,000 compounds went through this panel and 20% of them were active in at least one assay; those are over-represented in the sample as a whole.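 Single-dose data. Exposure time 48 hours. Values below 10 considered active.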 Values without a mark were called inactive. The source made the active and inactive calls.

Some test systems named below: NCI-H23 lung; NCI-H226 lung; NCI-H322M lung; HOP-62 NSCLC; NCI-H460 lung; HOP-92 NSCLC; NCI-H522 lung; A549/ATCC NSCLC; 786-0 renal; COLO 205 colon; DU-145 prostate; K-562 leukemia; MALME-3M melanoma; MDA-MB-231 breast; RXF 393 renal; SF-268 CNS; SF-295 CNS; SF-539 CNS; UACC-257 melanoma; M14 melanoma.
Holding throughout (assay): NCI-60 one-dose screen, 48 h (100 = growth as untreated, 0 = no growth, -100 = all killed)
Details in all cases: 10 µM unless noted

Turning to `CC(C)CCC[C@@H](C)C1CCC2C3CCC4=C/C(=N/OCCN(C)C)CC[C@]4(C)C3CC[C@@]21C` (stereo not given in full), the growth in the test on NCI-H23 lung was 84.7%; in the test with NCI-H226 lung it was 95.8%; in the test with NCI-H322M lung it was 79.9%; in the test on HOP-62 NSCLC, 80.5%; in the test with NCI-H460 lung, 98.5%; with HOP-92 NSCLC, 50%. Besides, the growth was 66.3% in the test with NCI-H522 lung; 77.7% in the test on A549/ATCC NSCLC; 76% in the test with 786-0 renal; 98% in the test on COLO 205 colon; 91.7% in the test with DU-145 prostate; 73.6% in the test with K-562 leukemia. In addition, the growth with MALME-3M melanoma is 91.2%; in the test on MDA-MB-231 breast, 89.4%; in the test with RXF 393 renal, 91.6%; in the test with SF-268 CNS, 65.9%; with SF-295 CNS, 68.4%; in the test on SF-539 CNS it was 93.2%. For the same compound, the results for the growth in the test on UACC-257 melanoma and with M14 melanoma were 97.5% and 93.3%, respectively.
With `COc1cc(/C=N/Nc2ccccc2F)cc(OC)c1OC`, the growth is 101% in the test on NCI-H23 lung; 95.6% with NCI-H226 lung; 91.3% with NCI-H322M lung; 94.4% in the test on HOP-62 NSCLC; 101% in the test with NCI-H460 lung; 99.1% with HOP-92 NSCLC. The growth with NCI-H522 lung is 68.7%; in the test with A549/ATCC NSCLC it was 95.5%; in the test with 786-0 renal, 90.4%; in the test on COLO 205 colon it was 109%; in the test on DU-145 prostate it was 106%; with K-562 leukemia, 48.5%. Moreover, the growth with MALME-3M melanoma is 99%; in the test with MDA-MB-231 breast, 81.5%; in the test on RXF 393 renal it was 123%; with SF-268 CNS, 83.2%; in the test with SF-295 CNS, 98.1%; in the test on SF-539 CNS, 99.3%. The growth was 116% in the test with UACC-257 melanoma and 96.5% in the test with M14 melanoma.
For the compound `O=C(CCl)Nc1ccc2c(Nc3cc(O)ccc3Cl)ncnc2c1`, the growth in the test on NCI-H23 lung was -74% (active); in the test on NCI-H226 lung it was -35% (active); in the test with NCI-H322M lung, 5.63% (active); in the test on HOP-62 NSCLC, -63.5% (active); in the test with NCI-H460 lung, -54.8% (active); in the test with HOP-92 NSCLC, -85% (active). Further, the growth in the test with NCI-H522 lung is -65.8% (active); in the test on A549/ATCC NSCLC, -56.9% (active); in the test with 786-0 renal it was -89.8% (active); in the test on COLO 205 colon, -51.9% (active); with DU-145 prostate it was -89.1% (active); with K-562 leukemia it was -36% (active). In addition, the growth is -86.4% (active) in the test with MALME-3M melanoma; -84.5% (active) in the test with MDA-MB-231 breast; -88.6% (active) in the test with RXF 393 renal; -56.1% (active) in the test on SF-268 CNS; -77.1% (active) with SF-295 CNS; -94% (active) in the test on SF-539 CNS. The growth in the test on UACC-257 melanoma is -11.5% (active); in the test with M14 melanoma, -77.1% (active).
As for `COc1ccc2c(c1)c(-c1ccc(-c3cn(C)c4ccc(OC)cc34)[nH]1)cn2C`, the growth was 34.2% in the test on NCI-H23 lung; 58.8% in the test with NCI-H226 lung; 71% in the test with NCI-H322M lung; 83.3% in the test with HOP-62 NSCLC; 30.1% in the test with NCI-H460 lung; -7.36% (active) with HOP-92 NSCLC. For the same compound, the growth in the test with NCI-H522 lung is -47.8% (active); in the test with A549/ATCC NSCLC it was 28.8%; in the test on 786-0 renal, 65%; in the test with COLO 205 colon it was -58.2% (active); in the test on DU-145 prostate, 66.2%; in the test with K-562 leukemia, 0.411% (active). The growth was 30.2% with MALME-3M melanoma; -3.99% (active) in the test with MDA-MB-231 breast; -28.5% (active) with RXF 393 renal; 9.71% (active) with SF-268 CNS; 44.5% in the test with SF-295 CNS; -57.3% (active) in the test with SF-539 CNS. Besides, the values for the growth in the test with UACC-257 melanoma and in the test with M14 melanoma were 87% and 43.6%, respectively.
As to `O=C(CSc1nc2ccc([N+](=O)[O-])cc2[nH]1)Nc1ccc(Br)cc1`, the growth in the test on NCI-H23 lung is 44.1%; in the test with NCI-H226 lung it was 47.9%; in the test on NCI-H322M lung, 86.7%; in the test on HOP-62 NSCLC, 50.9%; in the test with NCI-H460 lung, 47.7%; in the test with HOP-92 NSCLC it was -8.92% (active). Also, the growth was 20.9% in the test on NCI-H522 lung; 44.5% with A549/ATCC NSCLC; 48.3% with 786-0 renal; 41.2% in the test on COLO 205 colon; 62.2% in the test with DU-145 prostate; 26.9% with K-562 leukemia. Also, the growth with MALME-3M melanoma is 40.9%; with MDA-MB-231 breast, 67.7%; in the test on RXF 393 renal it was 85.5%; in the test with SF-268 CNS, 65.5%; in the test on SF-295 CNS, 56.5%; in the test with SF-539 CNS, 70.5%. For the same compound, the results for the growth in the test with UACC-257 melanoma and in the test on M14 melanoma were 37.7% and 50.1%, respectively.
Consider `COc1ccc2c(c1)c(-c1cc(-c3cn(C)c4ccc(OC)cc34)on1)cn2C`, for which the growth in the test on NCI-H23 lung is 84.1%; in the test with NCI-H226 lung, 88%; in the test with NCI-H322M lung it was 96.6%; in the test with HOP-62 NSCLC, 141%; in the test on NCI-H460 lung it was 109%; with HOP-92 NSCLC, 59%. Further, the growth is 90.2% in the test on NCI-H522 lung; 109% in the test with A549/ATCC NSCLC; 102% with 786-0 renal; 112% in the test on COLO 205 colon; 114% in the test with DU-145 prostate; 98.5% with K-562 leukemia. The growth in the test with MALME-3M melanoma is 106%; in the test with MDA-MB-231 breast, 100%; with RXF 393 renal, 119%; in the test with SF-268 CNS, 102%; in the test with SF-295 CNS it was 101%; in the test with SF-539 CNS it was 101%. In addition, the growth in the test on UACC-257 melanoma is 107%; with M14 melanoma it was 90.1%.
Regarding `COc1ccccc1-n1c(-c2cc(O)ccc2C)cn2c3c(=O)[nH]c(=O)n(C)c3nc12`, the growth in the test with NCI-H23 lung is 90.6%; with NCI-H226 lung, 107%; in the test on NCI-H322M lung, 36%; in the test on HOP-62 NSCLC, 68.2%; in the test with NCI-H460 lung, 91.6%; in the test with HOP-92 NSCLC, -1.51% (active). In addition, the growth is 44.5% in the test on NCI-H522 lung; 66.3% in the test on A549/ATCC NSCLC; 52.8% with 786-0 renal; 84.2% in the test on COLO 205 colon; 79.3% in the test with DU-145 prostate; 25.3% in the test with K-562 leukemia. Moreover, the growth in the test on MALME-3M melanoma is 89.9%; in the test on MDA-MB-231 breast, 41.2%; in the test with RXF 393 renal, 19.2%; with SF-268 CNS, 60.3%; in the test with SF-295 CNS, 89.8%; with SF-539 CNS, 72.6%. Besides, the growth was 83.8% with UACC-257 melanoma and 92.2% with M14 melanoma.
